# Screens as filed in PubChem BioAssay.
# The list is not random: actives were taken first. Their share in the collection is about 2.8%.
# PAX8 reporter = lowers PAX8-driven luciferase in RMG-I cells | RMG-I TPO-luciferase reporter, SteadyGlo, 24 h | 360,000 compounds, 1.2% hits | AID 652154 | inhibition, % at 12.6 µM;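 active means mean replicate inhibition at least 60% with every replicate also reaching 60%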;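 further: luciferase light reporting Pax8 driven TPO promoter activity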
# MITF TRPM1 inh = MITF TRPM1 promoter inhibition in SK-MEL-5 cells; inhibition, % at 12.5 µM; 330,000 compounds, 0.83% hits; SK-MEL-5 TRPM1 promoter luciferase, 24 h;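 active means mean inhibition across replicates of 60% or more, whatever share of single replicates reaches that level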
# EBV LMP1 NFkB = reduces LMP1-driven NF-kappaB luciferase signal; LMP1-induced NF-kappaB luciferase reporter cells, luminescence; inhibition, % at 12.5 µM; 350,000 compounds, 0.69% hits; AID 504558; in the data active means inhibition above about 41%
# HIF-2a inh = blocks HIF-2a reporter activity; 786-0 RCC cells HIF-2a reporter, luciferase luminescence, overnight; inhibition, % at 18.8 µM; 360,000 compounds, 0.72% hits; AID 624352;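 active means inhibition of the luminescence signal of 40% or more relative to plate controls, in a single-dose primary screen at 18.75 µM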
# Peg3 prom inh = Peg3 promoter activity inhibition | 360,000 compounds, 1.7% hits | HeLa PEG-Prom luciferase reporter, luminescence, overnight | inhibition, % at 20 µM | AID 588405;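 active means inhibition of at least 50% at 20 µM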
# Shn3 inh set2 = Schnurri-3 reporter inhibition in Clone20 osteoblasts; Clone20 osteoblast Shn3 3'UTR firefly luciferase, 24 h; inhibition, % at 12.5 µM; 360,000 compounds, 0.52% hits;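 active means mean inhibition of at least 75% with every replicate also reaching 75%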
# Mdm2 MdmX conf = Mdm2/MdmX (human) interaction inhibition, confirmed; shares compounds with HIF-2a inh; SaOS-2 split-luciferase Mdm2/MdmX complementation, luminescence; inhibition, % at 8 µM; 740 compounds, 99% hits;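 active means mean inhibition of the luminescence signal across two replicates at or above 26 percent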
# Target sequence (O15151 whole entry, looked up): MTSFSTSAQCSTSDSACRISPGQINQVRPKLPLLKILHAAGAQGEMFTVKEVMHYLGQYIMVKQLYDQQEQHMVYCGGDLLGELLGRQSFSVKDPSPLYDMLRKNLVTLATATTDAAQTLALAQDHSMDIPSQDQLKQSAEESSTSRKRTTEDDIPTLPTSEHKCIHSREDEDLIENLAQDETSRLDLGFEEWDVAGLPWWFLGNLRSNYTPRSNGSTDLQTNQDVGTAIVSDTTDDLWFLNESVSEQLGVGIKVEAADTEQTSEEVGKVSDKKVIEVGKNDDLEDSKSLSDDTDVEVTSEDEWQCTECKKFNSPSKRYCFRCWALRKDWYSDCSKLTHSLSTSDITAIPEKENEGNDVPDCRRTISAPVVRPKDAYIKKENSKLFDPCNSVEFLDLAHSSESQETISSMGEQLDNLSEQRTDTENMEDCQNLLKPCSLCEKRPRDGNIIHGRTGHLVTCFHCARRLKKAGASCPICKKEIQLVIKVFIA
# Target sequence (Q00987 whole entry, looked up): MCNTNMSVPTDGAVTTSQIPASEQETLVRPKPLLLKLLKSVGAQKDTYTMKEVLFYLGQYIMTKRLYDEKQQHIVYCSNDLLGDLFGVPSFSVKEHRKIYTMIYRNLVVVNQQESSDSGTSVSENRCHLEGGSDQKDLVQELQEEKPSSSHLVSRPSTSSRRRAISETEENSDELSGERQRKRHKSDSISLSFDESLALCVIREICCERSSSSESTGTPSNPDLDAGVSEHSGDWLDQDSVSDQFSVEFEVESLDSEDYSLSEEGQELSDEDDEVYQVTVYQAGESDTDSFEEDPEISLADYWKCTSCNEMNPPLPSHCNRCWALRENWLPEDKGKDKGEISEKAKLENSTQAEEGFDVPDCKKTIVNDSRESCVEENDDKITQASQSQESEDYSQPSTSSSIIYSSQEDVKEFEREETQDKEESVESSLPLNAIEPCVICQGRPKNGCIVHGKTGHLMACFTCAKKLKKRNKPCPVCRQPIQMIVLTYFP
# HIF-2a conf = confirmation of HIF-2a inhibitors; shares compounds with HIF-2a inh; 786-0 RCC cells, HIF-2a luciferase reporter luminescence, overnight; inhibition, % at 18.8 µM; 1,800 compounds, 56% hits;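 active means mean inhibition across four replicates of at least 40 percent at the single tested concentration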
# HIF-1a cs = counter-screen for HIF-2a inhibitors: HIF-1a inhibition in MiaPaCa-2 cells; 1,800 compounds, 72% hits; AID 651589; MiaPaCa-2 HIF-1a luciferase reporter, desferoxamine, overnight; shares compounds with HIF-2a inh; inhibition, % at 18.8 µM;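 active means mean inhibition of the reporter signal across four replicates at the single tested dose of 50% or more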
# Hits are given with their value; n = inactive; u = inconclusive; x = no result shown.
SMILES,PAX8 reporter,MITF TRPM1 inh,EBV LMP1 NFkB,HIF-2a inh,Peg3 prom inh,Shn3 inh set2,HIF-2a conf,HIF-1a cs,others
Cc1noc(C)c1S(=O)(=O)Nc1ccc2c(c1)C(=O)N([C@H](C)CO)C[C@@H](C)[C@@H](CN(C)Cc1ccc(Cl)c(Cl)c1)OCCCC[C@H](C)O2,n,x,x,x,x,x,x,x,
O=[N+]([O-])c1ccc2nc(Cl)nc(-c3ccccc3)c2c1,n,n,n,n,n,n,x,x,Mdm2 MdmX conf=101
CC(=O)c1c(C)[nH]c(C(=O)COC(=O)CN2C(=O)C3CCCCC3C2=O)c1C (stereo not given),n,n,n,n,n,n,x,x,
COc1ccc(/C=C2\SC(=S)N(CCCC(=O)Nc3ccc(O)cc3)C2=O)cc1,n,n,n,45,n,n,x,x,Mdm2 MdmX conf=103
CNc1ccc(Br)cc(C(=O)/C=C/c2cc(OC)ccc2OC)c1=O,92,n,u,43,n,n,95,88,
COc1ccc(/C=C2\N=C(SC)N(c3ccccc3OC)C2=O)cc1,n,n,n,n,n,n,x,x,Mdm2 MdmX conf=100
O=C(C[C@H]1CC[C@H](NC(=O)C2CCOCC2)[C@H](CO)O1)NCC1CC1,n,x,x,x,x,x,x,x,
CC(=O)C1=C(O)C(=Cc2ccccc2)OC1=O,n,x,n,n,n,n,x,x,
O=C(Nc1ccccc1)c1cc2ccccc2o1,n,n,n,n,n,n,x,x,
CC(=O)Nc1nc(-c2ccc3c(c2)CC(C)N3C(=O)C2CC2)c(C)s1 (stereo not given),n,n,79,n,n,n,x,x,Mdm2 MdmX conf=99
CCOC(=O)C(C)(C)N(Cc1ccc(C)cc1)S(=O)(=O)c1ccc(Cl)c([N+](=O)[O-])c1,n,91,n,61,105,n,n,105,
O=c1c2c3c(sc2nc(NCCO)n1-c1ccccc1)CCCC3,n,n,n,n,n,n,x,x,
CCCNC(=O)C[C@@H]1C[C@H]2c3cc(NC(=O)Nc4ccc(F)cc4)ccc3O[C@H]2[C@@H](CO)O1,n,x,x,x,x,x,x,x,
O=C(C[C@H]1CC[C@H]2[C@@H](COC[C@@H](O)CN2S(=O)(=O)c2cccc(F)c2)O1)NCCCN1CCOCC1,n,x,x,x,x,x,x,x,
COc1cc2nc(Nc3ccc(F)cc3)nc(N)c2cc1OC,n,n,n,n,n,n,x,x,
CCC(=O)OCCNc1cc(Sc2nccn2C)c2nonc2c1[N+](=O)[O-],104,92,n,91,105,89,80,105,
O=C1c2ccccc2-c2onc3ccc(Oc4ccccc4)c1c23,x,97,53,n,104,90,x,x,Mdm2 MdmX conf=103
O=C(NCCN1C(=O)S/C(=C\c2ccc(Cl)c([N+](=O)[O-])c2)C1=O)C1=COCCO1,70,n,n,44,93,n,n,104,
COC(=O)C[C@H]1c2ccccc2S(=O)(=O)N1c1cccc(OC)c1,n,n,n,n,n,n,x,x,
O=S(=O)(c1ccc(F)cc1)c1snnc1-c1ccccc1,n,66,n,41,75,n,n,n,
O=C(Nc1ccc2c(c1)[C@@H]1C[C@@H](CC(=O)N3CCCCC3)O[C@H](CO)[C@@H]1O2)Nc1ccccc1F,n,x,x,x,x,x,x,x,
O=[N+]([O-])c1ccc(Oc2cccc3cccnc23)c([N+](=O)[O-])c1,n,n,n,41,n,n,n,n,
CCC(=O)N(C)C[C@H]1Oc2cc(C#CCC3CCCC3)ccc2S(=O)(=O)N([C@@H](C)CO)C[C@@H]1C,n,x,x,x,x,x,x,x,
CCOC(=O)C1=C(CC)Nc2ccccc2N=C1NC(=O)CCNC(C)=O,n,n,n,n,n,n,x,x,
CCOC(=O)c1cccc(COC(=O)c2cccc(-c3nnc(-c4ccccc4)o3)c2)c1,n,n,n,47,n,n,51,n,
O=C(CCN1C(=O)/C(=C/c2ccccc2)SC1=S)NCCc1ccc(O)cc1,x,n,n,n,95,n,x,x,Mdm2 MdmX conf=102
